# According to PubChem BioAssay:
# Values joined by “and” are separate entries in the source; they are usually repeats but may differ in a detail not shown here. Equal entries are not always repeated. Inconclusive results are not listed. Active and inactive are the calls of the source. Unless noted, the rule behind the calls is not given here.
# Key:
# [1] = P. berghei load reduction in hepatocytes – cell-based, HepG2, luciferase luminescence, HepG2 viability, primary screen (AID 624349; in the data active = parasite load remaining mostly below about 12%, no sharp cut-off; inactive = mostly above about 10%;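 note: 100% = mean of DMSO negative control wells on the same plate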); conditions: P. berghei liver stage in HepG2, luciferase luminescence, concentration not given here; parasite load remaining: stronger effect = lower value; viability: measured here: HepG2 viability without parasites
# [2] = liver-stage malaria parasite load reduction – cell-based, known kinase inhibitor set, luminescence, hepatoma host viability (AID 624392); conditions: Plasmodium liver stage in hepatoma cells, luciferase luminescence, concentration not given here; liver cell % of control: measured here: host liver cell viability; parasite % of control: stronger effect = lower value;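 note: infected cells incubated roughly two days before readout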
# [3] = altered dexamethasone sensitivity, NF-kB reporter, cell-based, luciferase, IL-1B stimulus (AID 624486); conditions: IL-1B + dexamethasone, luminescence; percent of negative control (+Dex): actives lie on both sides, concentration not given here; z-score: measured here: IL-1B alone, no Dex;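 for percent of negative control (+Dex): 100% = mean signal of vehicle control wells on the plate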
# [4] = molecular target: Cellular tumor antigen p53 (Homo sapiens) (UniProt P04637); experiment: GFP-p53 level modulators in HPV16+ cells – imaging, known kinase inhibitor set, EGFP/DsRed ratio (AID 1053116); conditions: GFP-p53 stability, stronger effect = higher value; EGFP object count: measured here: GFP-p53 positive objects count;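 note: cells exposed to compounds for 24 h at 37 °C before reading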
# [5] = inducers of IRF3 signaling, differentiated THP-1 – cell-based, PMA-stimulated THP-1, luminescence (AID 1053176); conditions: PMA-differentiated THP-1, IRF3 reporter luminescence; stronger effect = higher value
# [6] = viability loss in pontine glioma line – cell-based, SU-DIPG-XVII, MIPE5.0, CellTiter-Glo, qHTS, dose response (AID 1347060; cut-off not given, nearly all actives have AC50 up to about 26 µM;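 note: cells exposed to compound for 48 hours before viability readout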); conditions: CellTiter-Glo ATP luminescence
# [7] = viability loss in pontine glioma line – cell-based, SU-DIPG-XXV, MIPE5.0, CellTiter-Glo, qHTS, dose response (AID 1347065; cut-off not given, nearly all actives have AC50 up to about 26 µM;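 note: cells exposed to compound for 48 hours before ATP readout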); conditions: CellTiter-Glo ATP luminescence
# [8] = growth inhibition of DIPG cells – cell-based, MIPE5.0 library, qHTS (AID 1347068; cut-off not given, nearly all actives have IC50 up to about 30 µM;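 for IC50: cells exposed to compound for 48 hours before viability readout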); conditions: SU-DIPG-XXV viability
# [9] = viability loss with induced miR-34 in A549 – imaging, A549 dox-inducible miR-34, nuclei and caspase counts, primary screen (AID 1347080;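 active = compounds whose cell count with miR-34 switched on is under 0.7 times the count with it off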); conditions: A549 miR-34 inducible, Hoechst nuclei count, 48 h
# [10] = C. elegans survival during P. aeruginosa infection – whole organism (AID 651566);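 note: tested at 14 µM; sign flipped so higher z means a lower ratio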; conditions: C. elegans killed by P. aeruginosa, survival ratio
# [11] = pro-inflammatory signaling induction in mouse macrophages – cell-based, murine, luminescence (AID 652131); conditions: murine macrophage pro-inflammatory reporter, stronger effect = higher value
# [12] = MELAS cybrid and Rieske KO viability enhancers – cell-based, MELAS cybrids, Rieske KO mouse fibroblasts, CellTiter-Glo, primary screen (AID 1508586;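 active = mean z-score across replicates of 1.96 or higher in either the MELAS or the Rieske mutant cell line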;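 note: z relative to plate mean and SD of compound and empty wells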); conditions: low glucose
# [13] = viability loss in pontine glioma line – cell-based, JHH-DIPG-1, MIPE4.0, CellTiter-Glo, qHTS, dose response (AID 1347062; cut-off not given, nearly all actives have AC50 up to about 27 µM); conditions: JHH-DIPG-1 viability, CellTiter-Glo ATP luminescence
# [14] = viability loss in pontine glioma line – cell-based, SU-DIPG-IV, MIPE4.0, CellTiter-Glo, qHTS, dose response (AID 1347063; cut-off not given, nearly all actives have AC50 up to about 30 µM;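 note: compound exposure lasted 48 hours before the viability readout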); conditions: CellTiter-Glo ATP luminescence
# [15] = growth inhibition of DIPG cells – cell-based, MIPE4.0 library, CellTiter-Glo luminescence, qHTS (AID 1347066; cut-off not given, nearly all actives have AC50 up to about 30 µM;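 note: cells exposed to compound for 48 hours before readout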); conditions: SU-DIPG-VI viability, CellTiter-Glo ATP luminescence
# [16] = JHH-DIPG-1 glioma cell viability, MIPE5.0 library, CellTiter-Glo luminescence, qHTS (AID 1347067; cut-off not given, nearly all actives have AC50 up to about 26 µM;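 note: cells exposed to compound for 48 hours before readout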); conditions: JHH-DIPG-1 glioma viability, CellTiter-Glo ATP luminescence
# [17] = stronger effect = lower value, cell number ratio, induced over uninduced
# [18] = measured here: relative caspase fold change +Dox/-Dox
# [19] = measured here: total cells with miR-34 induction, stronger effect = lower value
# [20] = measured here: total cells without miR-34 induction
# [21] = MELAS cybrid survival, CellTiter-Glo 48 h, stronger effect = higher value
# [22] = Rieske KO mouse fibroblast survival, CellTiter-Glo 72 h
# Cellular tumor antigen p53 (Homo sapiens), sequence (P04637 whole entry, looked up): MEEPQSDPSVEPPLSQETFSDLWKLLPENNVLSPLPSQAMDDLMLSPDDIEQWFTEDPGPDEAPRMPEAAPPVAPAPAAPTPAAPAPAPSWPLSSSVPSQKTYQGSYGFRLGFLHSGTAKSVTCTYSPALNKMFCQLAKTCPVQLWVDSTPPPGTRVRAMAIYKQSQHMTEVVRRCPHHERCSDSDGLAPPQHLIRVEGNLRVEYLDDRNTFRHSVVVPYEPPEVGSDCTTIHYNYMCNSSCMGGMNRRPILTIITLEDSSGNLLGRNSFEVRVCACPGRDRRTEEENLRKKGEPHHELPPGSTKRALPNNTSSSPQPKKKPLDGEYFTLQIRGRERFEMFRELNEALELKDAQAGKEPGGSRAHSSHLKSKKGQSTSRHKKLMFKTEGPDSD
smiles,measurement,setting,value
O=C1NC(=O)C(c2c[nH]c3ccccc23)=C1c1c[nH]c2ccccc12,parasite load remaining,[1],50.4% (inactive)
same,viability,[1],162%
same,liver cell % of control,[2],97.5%
same,parasite % of control,[2],26.7% (inactive)
same,percent of negative control (+Dex),[3],98% (inactive)
same,z-score,[3],-0.485
same,EGFP object count,[4],22.5
same,EGFP/DsRed ratio,[4],0.273 (inactive)
same,fraction signal,[5],-0.0025 (inactive)
same,AC50,[6],11.8 µM (active)
same,AC50,[7],18.6 µM (active)
same,IC50,[8],18.6 µM (active)
same,fold change,[9]; [17],1.26 (inactive)
same,fold change,[9]; [18],0.968
same,cell count,[9]; [19],5130
same,cell count,[9]; [20],4070
Nc1nc(-c2cccc(Cl)c2)c(-c2ccc3ncccc3n2)s1,liver cell % of control,[2],156%
same,parasite % of control,[2],115% (inactive)
same,percent of negative control (+Dex),[3],103% (inactive)
same,z-score,[3],0.42
same,z-score,[10],-1.02 (inactive)
same,z-score,[11],-0.477 (inactive)
same,EGFP object count,[4],2.5
same,EGFP/DsRed ratio,[4],0.0471 (inactive)
same,fraction signal,[5],-0.0045 (inactive)
same,z-score,[12]; [21],0.115 (inactive)
same,z-score,[12]; [22],-0.0691
Cn1cc(/C=C2\C(=O)Nc3cccnc32)c2ccccc21,liver cell % of control,[2],210%
same,parasite % of control,[2],18.2% (inactive)
same,percent of negative control (+Dex),[3],92.5% (inactive)
same,z-score,[3],0.27
same,z-score,[10],0.915 (inactive)
same,z-score,[11],5.16 (inactive)
same,EGFP object count,[4],4
same,EGFP/DsRed ratio,[4],0.0768 (inactive)
same,fraction signal,[5],-0.0095 (inactive)
same,AC50,[6],8.33 µM (active)
same,outcome,[13],inactive
same,outcome,[14],inactive
same,AC50,[7],9.34 µM (active)
same,outcome,[15],inactive
same,outcome,[8],inactive
same,z-score,[12]; [21],0.351 (inactive)
same,z-score,[12]; [22],-0.515
CN1C(=O)C(c2c[nH]c3ccccc23)=C(c2c[nH]c3ccccc23)C1=O,parasite load remaining,[1],34.8% (inactive)
same,viability,[1],125%
same,liver cell % of control,[2],87.4%
same,parasite % of control,[2],30.7% (inactive)
same,percent of negative control (+Dex),[3],96.5% (inactive)
same,z-score,[3],-0.615
same,EGFP object count,[4],3
same,EGFP/DsRed ratio,[4],0.0517 (inactive)
same,fraction signal,[5],-0.0095 (inactive)
same,fold change,[9]; [17],0.868 (inactive)
same,fold change,[9]; [18],1.05
same,cell count,[9]; [19],5070
same,cell count,[9]; [20],5840
COc1ccc(COc2ccc(Cc3cnc(N)nc3N)cc2OC)cc1,parasite load remaining,[1],13.9% (inactive)
same,viability,[1],98.2%
same,liver cell % of control,[2],99.1%
same,parasite % of control,[2],45.5% (inactive)
same,percent of negative control (+Dex),[3],90% (inactive)
same,z-score,[3],-0.44
same,z-score,[10],-0.075 (inactive)
same,z-score,[11],1.35 (inactive)
same,EGFP object count,[4],4.5
same,EGFP/DsRed ratio,[4],0.0511 (inactive)
same,fraction signal,[5],-0.003 (inactive)
same,outcome,[7],inactive
same,outcome,[16],inactive
same,outcome,[8],inactive
same,fold change,[9]; [17],0.931 (inactive)
same,fold change,[9]; [18],0.609
same,cell count,[9]; [19],7300
same,cell count,[9]; [20],7840
same,z-score,[12]; [21],-0.29 (inactive) and -0.397 (inactive)
same,z-score,[12]; [22],-0.126 and -1.03
